Sampled rows, rich in hits. Any-hit rate of the full collection: about 7.4%.
SMN2 splice up = enhancers of SMN2 splice variant expression; HEK293 SMN2-luciferase splicing reporter, luminescence, 30-36 h; Potency, µM (series often up to 46.1 µM), without a hit: top-dose activity change, positive = activation, hits mostly activators; 2.8% of 210,000 active; AID 1458; note: % of control where 0% means no effect; nearly all actives have a fitted effect of over 55% in size
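HEK293 cells carry an SMN2 […]–luciferase reporter in which exon 7 inclusion puts luciferase in frame. Cells were plated 10-12 h before compound addition, then incubated 30-36 h at 37C. ONE-Glo luminescence was read; sodium butyrate at 4.5 mM final served as control.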
NPC1 promoter act = activators of NPC1 promoter | Potency, µM (series often up to 9.22 µM), without a hit: at the top dose activation, usual class: activators | Huh7 NPC1 promoter luciferase reporter, 24 h | 2.4% of 320,000 active; note: % of control where 0% means no effect; nearly all actives have a fitted effect of over 60% in size
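Stable NPC1-promoter luciferase Huh7 line; cpd (DMSO) 24 h, 37 °C, 5% CO2; Amplite luciferase reagent 10 min RT; luminescence readout. qHTS format.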
ELG1 genotoxic = inducers of genotoxicity in HEK293T ELG1-luciferase cells | HEK293T ELG1-luciferase reporter, luminescence, 16 h | Potency, µM (series often up to 46 µM), for inactives: at the highest dose activity change, positive = activation, most hits filed as activators | 1.3% of 330,000 active; note: % of control where 0% means no effect; nearly all actives have a fitted effect of over 60% in size
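Luminescence read-out: rising ELG1-luciferase signal, reflecting elevated ELG1 protein under genetic stress, flags genotoxic compounds. Cells were treated for 16 hr at 37 °C before ONE-Glo detection.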
FLuc modulator = firefly luciferase modulation, counter-screen for miR-21 project; Potency, µM (highest dose often 57.5 µM), inactives show at the top dose activity change, negative = inhibition, hits mostly inhibitors; purified FLuc, Km substrates, luminescence inhibition; P08659; 6.9% of 360,000 active;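 note: plate controls were vehicle for no effect and reference inhibitor for full effect; nearly all actives have a fitted effect of over 55% in size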
Target sequence (P08659 whole entry, looked up): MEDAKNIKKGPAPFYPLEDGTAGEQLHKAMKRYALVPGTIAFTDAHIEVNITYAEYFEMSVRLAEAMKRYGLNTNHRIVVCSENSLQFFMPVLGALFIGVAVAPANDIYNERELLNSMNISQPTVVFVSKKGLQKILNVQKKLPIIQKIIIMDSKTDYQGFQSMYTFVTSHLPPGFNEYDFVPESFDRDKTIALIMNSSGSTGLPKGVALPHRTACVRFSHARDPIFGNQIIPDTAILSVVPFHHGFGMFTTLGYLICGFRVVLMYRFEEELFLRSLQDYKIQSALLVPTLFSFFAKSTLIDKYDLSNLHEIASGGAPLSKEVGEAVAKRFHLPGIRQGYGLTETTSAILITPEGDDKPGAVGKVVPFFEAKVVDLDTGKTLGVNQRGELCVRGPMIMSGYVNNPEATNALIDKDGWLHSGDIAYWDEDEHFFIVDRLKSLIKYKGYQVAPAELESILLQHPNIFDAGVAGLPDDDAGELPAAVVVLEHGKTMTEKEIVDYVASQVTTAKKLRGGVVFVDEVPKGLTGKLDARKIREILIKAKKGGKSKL
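Biochemical qHTS of compounds, final roughly 60 µM downward over six points, against 10 nM purified firefly luciferase using Km concentrations of substrates (10 uM D-luciferin, 10 uM ATP) in Tris acetate pH 7.5 buffer; luminescence output.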
Rab9 promoter act = Rab9 promoter activation | Huh7 Rab9 promoter-luciferase reporter, luminescence, 24 h | Potency, µM (series often up to 9.22 µM), inactives show top-dose activation, negative = inhibition, usual class: activators | 2.8% of 320,000 active; note: % of control where 0% means no effect; nearly all actives have a fitted effect of over 60% in size
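Promoter activation is measured as luciferase luminescence in Huh7 cells stably transfected with a Rab9 promoter–luciferase construct, following 24 h compound exposure at 37 °C and 10 min reagent incubation at ambient temperature.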
Luc counter = Kinase-Glo luciferase inhibition (counter-screen); Q27757; Kinase-Glo luciferase, ATP luminescence, 8 min; Potency, µM (series often up to 38.3 µM), inactives show at the highest dose activity change, negative = inhibition, hits mostly inhibitors; 0.28% of 200,000 active; AID 1379; note: % is set by controls: 0 for no effect and ±100 for the full control effect; nearly all actives have a fitted effect of over 60% in size
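Recombinant Kinase-Glo luciferase, 10 uM ATP (linear range), luciferin; imidazole pH 7.2 / KCl / MgCl2 / Tween / BSA buffer; 8 min RT; luminescence.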
* marks the source's active call; other numbers are inactive results; ? = inconclusive; nt = no result given; [ ] = dose if it differs, or a comment. Calls come from the whole dose curve; as a rule, active = well fitted curve in the direction sought with a large enough effect; inconclusive = small, poorly fitted or top-dose-only effect, or another doubt; inactive = no such curve, though single readings can be large; an effect the other way counts as inactive or inconclusive. Potency is the fitted concentration of half-maximal effect.

SMILES	SMN2 splice up	NPC1 promoter act	ELG1 genotoxic	FLuc modulator	Rab9 promoter act	Luc counter
COc1ccc(-c2csc(Nc3ccc(C)cn3)n2)cc1	nt	-4.7%	2.5%	-4.6%	-4.1%	-1.8%
COc1ccc(OCc2cc(C(=O)N3CCN(CC4CC4)CC3)no2)c(Cl)c1	nt	?	4.6%[9.26 µM]	?	?	nt
CC1(C)CC(=O)C(C(C2=C(O)CC(C)(C)CC2=O)c2cccs2)C(=O)C1 (configuration not stated)	nt	-4.4%	3.0%	16.9µM*	-1.2%	nt
Oc1c(CN2CCOCC2)cc(COCc2ccccc2)c2cccnc12	-105.3%	-17.5%	18.4µM*	1.1%	-25.3%	3.2%
COc1ccc2c(c1)CC/C(=C/c1ccncc1)C2=O	-58.1%	-2.3%	-0.3%	13.5µM*	-13.6%	-10.3%
CCn1ncc(C(=O)Nc2cccc(Cl)c2)c1C	12.6µM*	2.8%	?	9.53µM*	?	-2.2%
CCOC(=O)CSc1ccc(-c2nc3ccccc3[nH]2)cn1	nt	-0.9%	-0.1%	12µM*	-1.7%	-9.0%
COc1ccccc1NS(=O)(=O)c1cc(C(=O)O)ccc1F	nt	nt	nt	nt	nt	-0.7%
COc1ccc(/C=C/C(=O)NCCc2nc3ccccc3[nH]2)cc1	nt	1.1%	-1.0%	?	9.8%	nt
CC1=NN(c2ccccc2)C(=O)/C1=C\C=C1/N(C)c2ccccc2C1(C)C	-21.6%	-0.1%	-8.6%	?	-1.5%	-9.3%
Cn1c2ccccc2c(=O)c2cc(C#Cc3cccc(N)c3)ccc21	nt	0.4%	?	4.78µM*	-1.4%	nt
C=CCOc1ccc(C(=O)/C=C2/C(=O)Nc3ccccc32)cc1	nt	-4.3%	16.1%	1.51µM*	-1.6%	nt
CCOc1ccccc1N1CC(c2nc3ccccc3n2CCCOc2ccccc2OC)CC1=O (configuration not stated)	22.6%	nt	nt	16.9µM*	nt	nt
c1nc(NCCc2cnc[nH]2)c2[nH]cnc2n1	-4.3%[9.22 µM]	nt	nt	nt	nt	1.3%[7.66 µM]
O=C(Cc1ccccc1F)Nc1nc(-c2ccc(F)cc2)cs1	nt	7.9%	-13.5%	10.7µM*	?	nt
COc1ccc(C(=O)Nc2cc(C(C)=O)c(/C=C/N(C)C)oc2=O)cc1	-5.1%	-2.9%	-0.3%	?	4.3%	-7.4%
Cc1ccc(-c2nnc(Cc3ccc([N+](=O)[O-])cc3)o2)cc1	nt	?	?	-1.9%	2.24µM*	12.1%
CN(C)C(=O)COc1ncnc2sc(-c3ccccc3)cc12	nt	21.1%	?	?	27.1%	nt
COc1ccc(C(=O)Nc2cccc(C(=O)O)c2)cc1S(=O)(=O)N1CCCC1	nt	?	-1.0%	10.7µM*	?	nt
COc1nn(-c2ccccc2)c(=O)c(Cl)c1Cl	nt	-47.4%	-10.6%	0.1%	-49.9%	nt
O=[N+]([O-])c1ccc(Nc2nc3ccccc3s2)cc1	-7.3%[9.22 µM]	nt	nt	nt	nt	0.9%[7.66 µM]
C[C@](O)(c1ccccc1)c1nccc2ccccc12	-4.6%[9.22 µM]	nt	nt	nt	nt	-6.2%[7.66 µM]
COc1cccc(C(=O)COC(=O)CCCC(=O)NC2CCCCC2)c1	nt	-2.8%	-0.8%	26.9µM*	-0.3%	nt
Cn1c(NC(=O)c2ccc(C(C)(C)C)cc2)cc(=O)n(C)c1=O	7.6%	13.8%	9.2µM*	-10.1%	17.1%	2.9%
Cc1ccccc1CNC(=O)c1oc2c(c1C)-c1nn(Cc3ccc(Cl)cc3)cc1CC2	nt	nt	nt	2.3%	nt	nt
SMILES	SMN2 splice up	NPC1 promoter act	ELG1 genotoxic	FLuc modulator	Rab9 promoter act	Luc counter
COc1ccc(/C=N/NC(=O)C(C)Sc2ccccn2)cc1[N+](=O)[O-] (configuration not stated)	-25.5%	0.6%	-0.1%	-6.0%	-8.9%	0.7%
CCc1ccc(/C=N/N2CCN(c3ccccn3)CC2)cc1	nt	?	10.3%	?	27.4%	nt
CCc1nn2c(=O)cc(COC(=O)c3ccccc3NC(=O)c3cccs3)nc2s1	nt	nt	nt	-6.9%	nt	nt
CCc1cc2cc(C(=O)N3CCN(c4ccccc4)CC3)sc2s1	6.7%	-0.8%	-1.0%	7.0%	0.5%	-0.6%
Cc1ccsc1C(=O)NCCc1nnc2ccccn12	nt	?	?	?	2.51µM*	nt
COc1ccc(-n2c(CC3C(=O)N(C)c4ccc(C)cc43)nc3ccccc3c2=O)cc1 (configuration not stated)	3.6%	nt	nt	-2.6%	nt	nt
O=C(Nc1ccc2c(c1)OCCO2)c1cccc(Br)c1	nt	1.26µM*	2.59µM*	1.07µM*	1.41µM*	nt
CCCCN1C(=O)/C(=C/C=C2\SCCN2C)SC1=S	15.8µM*	?	25.2%	13.5µM*	3.16µM*	-2.4%
CC1CCC/C(=C\Nc2ccccc2C(=O)O)C1=O (configuration not stated)	13.5%	19.5%	12.2%	23.9µM*	0.1%	-3.9%
CC(C)CCNC(=O)C1CCC(Cn2c(=O)c3sccc3n(CC(=O)NC(C)C)c2=O)CC1 (configuration not stated)	nt	nt	nt	-0.9%	nt	nt
COCC1CCN(C(=O)c2cc(COc3ccc(C)c(C)c3)on2)C1 (configuration not stated)	nt	-2.2%	2.7%	-2.1%	-0.7%	nt
COc1ccc(OCC(=O)Nc2nc3cc4c(cc3s2)OCCO4)cc1	nt	nt	-1.6%	nt	nt	nt
O=C(Nc1ccccc1)OCCNC(=O)c1cccc(Cl)c1	-20.7%	6.4%	15.0%	21.3µM*	-3.1%	2.1%
COc1ccc(C(=O)NC2=NCCS2)cc1	nt	2.24µM*	?	19µM*	2.82µM*	nt
CC(C)C(C(=O)O)N1C(=O)/C(=C/C=C/c2ccco2)SC1=S (configuration not stated)	-18.5%	-2.9%	-0.2%	-18.8%	-0.4%	-24.0%
COCCn1c(=O)[nH]c2cc(C(=O)Nc3cc(OC)c(OC)c(OC)c3)ccc2c1=O	nt	-2.8%	-24.9%	-0.4%	3.1%	nt
Nc1c(C(=O)Nc2ccc(Cl)c(C(=O)O)c2)sc2nc3c(cc12)CCCC3	nt	?	15.5%	2.69µM*	?	nt
O=Cc1ccc(OCc2ccc3c(c2)OCO3)cc1	nt	17.3%	18.3µM*	4.78µM*	2.3%	nt
CCC(C(=O)OC)n1nnc2sc(-c3ccccc3)cc2c1=O (configuration not stated)	-0.9%	nt	nt	19µM*	nt	nt
O=C(Nc1ccc(/C=C/c2nc3ccccc3o2)cc1)c1cccc(C(F)(F)F)c1	nt	28.3%	?	?	?	nt
CC(C)CN1C(=O)c2ccc(C(=O)Nc3ccncc3)cc2C1=O	-12.1%	-11.6%	-4.1%	-8.6%	-4.7%	-4.0%
CCOC(=O)C1CCN(C(=O)/C=C/c2ccccc2OC)CC1	1.4%	0.9%	0.5%	-4.7%	-1.0%	-0.6%
CCOC(=O)Cc1csc(NC(=O)CCCc2ccccc2)n1	nt	-4.7%	-8.7%	-21.9%	8.9%	nt
Cc1nn(-c2ccc(N3CCOCC3)nn2)c(C)c1CCC(=O)NCc1ccc(Cl)cc1	nt	nt	nt	-7.3%	nt	nt
CCOc1ccc(NC(=O)c2sc3nc4c(cc3c2N)CCCCCC4)cc1	7.3%	nt	nt	5.5%	nt	nt

Bioassay records: PubChem, National Center for Advancing Translational Sciences (NCATS)
